Source: ChEMBL document CHEMBL2218924, “A broad activity screen in support of a chemogenomic map for kinase signalling research and drug discovery” (Biochem J, 2013)

How the values were obtained:
[1] = target: T1, Protein kinase C epsilon type (Homo sapiens) (UniProt Q02156); conditions: at 1 µM
T1 sequence (whole entry): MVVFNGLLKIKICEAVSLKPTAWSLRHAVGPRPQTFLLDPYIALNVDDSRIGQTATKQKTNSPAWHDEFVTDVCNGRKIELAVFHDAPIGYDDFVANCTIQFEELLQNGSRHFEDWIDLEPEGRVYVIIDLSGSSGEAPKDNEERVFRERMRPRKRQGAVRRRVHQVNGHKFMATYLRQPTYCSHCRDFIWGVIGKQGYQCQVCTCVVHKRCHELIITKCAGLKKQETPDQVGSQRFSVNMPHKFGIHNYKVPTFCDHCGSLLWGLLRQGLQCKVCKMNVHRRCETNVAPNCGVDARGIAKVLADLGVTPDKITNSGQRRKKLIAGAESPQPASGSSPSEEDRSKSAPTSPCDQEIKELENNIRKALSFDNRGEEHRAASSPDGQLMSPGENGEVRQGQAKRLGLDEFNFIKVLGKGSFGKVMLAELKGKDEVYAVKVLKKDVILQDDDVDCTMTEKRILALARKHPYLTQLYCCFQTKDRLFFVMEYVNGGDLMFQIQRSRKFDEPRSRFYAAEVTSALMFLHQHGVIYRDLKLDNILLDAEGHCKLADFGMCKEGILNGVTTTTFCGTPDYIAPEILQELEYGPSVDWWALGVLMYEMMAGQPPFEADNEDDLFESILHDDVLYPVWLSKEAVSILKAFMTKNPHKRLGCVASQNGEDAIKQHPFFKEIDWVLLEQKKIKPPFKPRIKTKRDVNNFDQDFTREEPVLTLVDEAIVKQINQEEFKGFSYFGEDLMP

[2] = target: T1, Protein kinase C epsilon type (Homo sapiens); conditions: at 10 µM

Row | SMILES | residual activity [1] | residual activity [2]
1 | O=C1c2ccccc2-[n+]2ccc3c([nH]c4ccccc43)c21 | 93% | 94%
2 | CC(C)n1cnc2c(NCc3ccccc3)nc(NCCCO)nc21 | 91% | 103%
3 | O=Nc1c(-c2c(O)[nH]c3ccccc23)[nH]c2ccccc12 | 106% | 91%
4 | c1ccc(-c2n[nH]cc2-c2ccnc3ccccc23)nc1 | 74% | 89%
5 | CCN(CC)C(=O)c1ccc(Nc2nc(OCC3CCCCC3)c3nc[nH]c3n2)cc1 | 80% | 69%
6 | Cn1nc2c3c(cccc31)C(=O)c1ccccc1-2 | 106% | 98%
7 | COc1cccc(-c2cc(=O)c3ccccc3o2)c1N | 106% | 100%
8 | O=C1Nc2ccccc2/C1=C1/Nc2ccccc2/C1=N\OCCC(O)CO (stereo not drawn) | 95% | 82%
9 | CCOc1cc2ncnc(Nc3cccc(Br)c3)c2cc1OCC | 84% | 100%
